The list is not random: actives were taken first. Their share in the collection is about 12%.
Sm TGR inh: blocks Schistosoma mansoni thioredoxin glutathione reductase; purified TGR, DTNB reduction, TNB absorbance 405 nm; 3% of 360,000 active; Q962Y6; Potency, µM (top dose mostly 114 µM), inactives show at the highest dose activity change, negative = inhibition, most hits filed as inhibitors; note: % is set by controls: 0 for no effect and ±100 for the full control effect; nearly all actives have a fitted effect of over 60% in size
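Kinetic colorimetric format: TGR-catalysed, NADPH-driven DTNB reduction monitored via TNB absorbance. Enzyme dispensed at 20 nM; compound exposure 15 min at room temperature before reaction start.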
Pf growth 96h: P. falciparum growth inhibition at 96 hours; P. falciparum luciferase reporter growth, 96 h; Potency, µM (doses to about 28.7 µM), without a hit: at the highest dose activity change, negative = inhibition, usual class: inhibitors; 6.9% of 320,000 active; AID 504834; note: % is set by controls: 0 for no effect and ±100 for the full control effect
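Cell-based qHTS: luciferase-tagged P. falciparum in erythrocytes (2% hematocrit, 0.05% parasitemia final) incubated with compounds for 96 hours, 37 C, 5% CO2; luciferase detection reagent then added and luminescence measured.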
Pf growth 48h: P. falciparum growth inhibition at 48 hours (one generation); 5.9% of 310,000 active; P. falciparum luciferase growth in erythrocytes, 48 h; Potency, µM (highest dose often 28.7 µM), for inactives: at the highest dose activity change, negative = inhibition, hits mostly inhibitors; note: % is set by controls: 0 for no effect and ±100 for the full control effect
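Erythrocytes infected with P. falciparum carrying an integrated firefly luciferase reporter (2% hematocrit, 0.1% parasitemia final) were exposed to compounds in RPMI 1640 with 0.5% Albumax at 37 C, 5% CO2. Growth inhibition was scored as reduced luminescence.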
SARS PLpro yeast: SARS-CoV PLP inhibition in yeast. Potency, µM (top dose mostly 32.9 µM), inactives show at the top dose activity, positive = growth rescue, usual class: activators. 0.19% of 330,000 active. S. cerevisiae expressing SARS-CoV PLpro, growth rescue. AID 485353; calls by dose curve; note: 0% is about no effect; nearly all actives have a fitted effect of over 55% in size
* marks the source's active call; other numbers are inactive results; ? = inconclusive; nt = no result given. Unless noted, calls come from the whole dose curve; as a rule, active = well fitted curve in the direction sought with a large enough effect; inconclusive = small, poorly fitted or top-dose-only effect, or another doubt; inactive = no such curve, though single readings can be large; an effect the other way counts as inactive or inconclusive. Potency is the fitted concentration of half-maximal effect.

SMILES	Sm TGR inh	Pf growth 96h	Pf growth 48h	SARS PLpro yeast
CCCCNc1c(-c2ccc(SC3CCCCC3)cc2)nc2cnccn12	nt	nt	nt	-0.7%
CC(C)(O)C(=O)NNC(=S)Nc1cccc(C(F)(F)F)c1	15.2%	11.7µM*	12.6%	-0.4%
CCOc1cc(/C=N/Nc2ncnc(Cl)c2N)ccc1O	-26.4%	46.2%	36.4%	-13.6%
O=C(Nc1ccccc1Cl)N1CCN(c2ccc3nnc(-c4ccccc4)n3n2)CC1	-0.4%	?	nt	-5.4%
COc1ccc(OC)c(C(c2c(O)nc(SC)[nH]c2=O)c2c(O)nc(SC)[nH]c2=O)c1	1.41µM*	0.0%	-0.3%	4.6%
COc1cc(CCCN2C(N)=NC[C@@H]2Cc2ccccc2)cc(OC)c1OC	1.7%	9.28µM*	9.28µM*	0.1%
CC(C)(C)C1=CC=C(C(C)(C)C)C(=O)C1=O	25.1µM*	?	9.5%	-0.2%
CCOC(=O)c1sc(NC(=O)C(C)Sc2nc(-c3ccccc3)cc(C(F)(F)F)n2)c(C(=O)OC)c1C (stereo unspecified)	-0.6%	nt	nt	nt
CCOC(=O)N1CCN(S(=O)(=O)c2ccc(OC)c(C(=O)N3CCCCC3)c2)CC1	9.3%	10.7%	-20.4%	7.1%
Cc1ccc(S(=O)(=O)CC(CN2CCOCC2)N2CCOCC2)cc1 (stereo unspecified)	nt	-17.8%	-0.2%	-0.7%
CC1CCc2c(C(=O)NCCN3CCOCC3)csc2C1 (stereo unspecified)	12.7%	8.28µM*	60.1%	-10.8%
CN(C)CCCNc1ccc(-c2cc(Nc3cccc(Cl)c3)ncn2)cn1	4.2%	0.928µM*	1.85µM*	1.7%
Cc1nn2c([nH]c(=O)c3ccccc32)c1C=O	5.9%	11.7µM*	?	-6.7%
COC(=O)c1ccc(-c2ccco2)n1Cc1nc(-c2ccc(OC)c(OC)c2)oc1C	0.0%	nt	13.1µM*	-2.2%
COc1ccccc1NS(=O)(=O)c1cc(NC(=O)c2cnccn2)ccc1N1CCOCC1	7.5%	?	11.7µM*	-0.3%
CCCCN(C)c1ncnc2c1cnn2-c1cccc(Cl)c1	5.4%	nt	nt	nt
COc1ccccc1CN1CC(C(=O)N(C)CCOc2ccccc2)CCC1=O (stereo unspecified)	-4.7%	?	0.0%	0.3%
Cc1ccc(NC(=O)CSCC(=O)OC(C)C(=O)Nc2ccccc2C)cc1 (stereo unspecified)	0.9%	46.7%	20.7%	-4.0%
CCOC(=O)CN(C(=O)CSc1nnc(COc2ccc(OC)cc2)n1CC)c1ccccc1	3.2%	6.57µM*	8.28µM*	0.4%
COC(=O)C1=C(C)N(CCc2ccccc2)C(=O)/C1=C\c1ccco1	44.7µM*	-16.2%	-5.5%	-30.3%
COc1cccc2sc(Nc3nc(-c4ccccn4)cs3)nc12	0.0%	?	0.465µM*	-43.2%
O=C(O)Cc1sc(-c2cccnc2)nc1-c1ccc(Br)cc1	22.4µM*	-8.8%	-3.3%	5.3%
COCCn1c(-c2ccc(Br)cc2)nc2oc3cc(OC)ccc3c(=O)c2c1=O	26.3%	?	8.28µM*	1.7%
CCc1ccccc1NC(=O)c1cc(S(=O)(=O)N(CC)c2ccccc2)ccc1F	-3.8%	nt	nt	nt
COc1ccc(S(=O)(=O)c2c(Nc3ccc(C)cc3)sc(C(=O)c3ccc4c(c3)OCO4)c2N)cc1	-2.0%	nt	nt	nt
SMILES	Sm TGR inh	Pf growth 96h	Pf growth 48h	SARS PLpro yeast
Cc1nc2c(sc3nc(N4CCOCC4)c4c(c32)CC(C)(C)OC4)c(-c2ccc(Cl)cc2)c1C(=O)O	16.2%	9.28µM*	13.1µM*	-0.5%
COc1ccc([N+](=O)[O-])cc1NC(=O)CSc1nc(C)cc(C)n1	?	?	3.8%	4.0%
O=C(CSc1nnc(-c2ccc(O)cc2)n1Cc1ccco1)c1ccccc1	44.7µM*	49.0%	nt	6.5%
Cc1cn(CC(=O)c2ccccc2)c2ccccc12	-0.6%	-2.2%	?	-2.4%
Cc1[nH]c(=O)[nH]c(=O)c1/C=N/NC(=O)[C@H](C)N	50.1µM*	?	?	-0.5%
CCCCCn1c(=N)n(CC(O)COc2ccccc2OC)c2ccccc21 (stereo unspecified)	3.7%	?	4.65µM*	-25.9%
CC1CCCN(C(=O)C(C)Sc2nc(-c3ccccc3)cc(C(F)(F)F)n2)C1 (stereo unspecified)	-22.4%	nt	2.62µM*	-24.0%
O=C(Nc1ccc2c(c1)N(C1CCCC1)C(=O)c1ccccc1S2)c1ccccc1F	5.4%	nt	nt	nt
COC(=O)c1c(C(=O)OC)c(-c2ccc(C)cc2)n2c1CS(=O)(=O)C2	-5.2%	1.65µM*	nt	-11.1%
COc1cc(CNC(=O)C2CCC(=O)N(C3CCCCCC3)C2)cc(OC)c1 (stereo unspecified)	-10.1%	?	29.8%	-1.1%
CN1C(=O)N(C)C(=O)C2(Cc3cc([N+](=O)[O-])ccc3N3CCN(C(=O)c4ccccc4)CC32)C1=O (stereo unspecified)	0.8%	21.1%	?	0.7%
CN(C)c1ccc(Nc2nc(N)c3ccccc3n2)cc1	?	8.28µM*	?	-12.5%
COCCN=c1scc(-c2cc(OC)c(OC)c(OC)c2)n1/N=C/c1c(C)[nH]c2ccccc12	-13.6%	2.62µM*	7.38µM*	-19.1%
CCOc1cc(CNC(=O)c2cc(-c3ccccc3)n[nH]2)cc(OCC)c1OCC	-1.0%	nt	nt	nt
CC(C)C[C@H](NC(=O)c1[nH]cnc1C(=O)N[C@@H](C)c1ccccc1)C(=O)OCc1ccccc1	11.8%	5.86µM*	8.28µM*	-0.3%
Cc1ccc(CN2c3ccccc3S(=O)(=O)c3ccccc32)cc1	-1.3%	nt	nt	nt
CCOC(=O)C1CCN(C(c2cc3ccc(C)cc3[nH]c2=O)c2nnnn2C2CCCCC2)CC1 (stereo unspecified)	10µM*	nt	1.04µM*	9.1%
CC(NC(=O)NC(=O)c1cccc([N+](=O)[O-])c1)C1CC1 (stereo unspecified)	7.4%	22.4%	10.4µM*	2.9%
COc1ccc(NC(=S)NC(=O)c2csnn2)cc1	0.0%	32.0%	-5.1%	0.2%
COc1ccc(Cc2nnc(SCC(=O)Nc3ccccc3C#N)o2)cc1	-20.7%	?	10.5%	1.0%
NC(=O)c1ccc(N=Nc2c(O)c3ccccc3[nH]c2=O)cc1	-1.7%	1.47µM*	2.62µM*	22.1%
COc1cccc(N(CC(=O)NC(C)c2ccccc2)S(C)(=O)=O)c1 (stereo unspecified)	-0.7%	15.9%	6.1%	13.4%
COc1cccc(N2CCN(c3ccc4nnc(CCC(=O)Nc5cccc(C(C)=O)c5)n4n3)CC2)c1	-1.6%	-10.9%	15.7%	0.0%
CC(=O)N1N=C(c2cccc([N+](=O)[O-])c2)OC1(C)c1cccs1 (stereo unspecified)	-29.1%	-10.0%	-8.6%	-4.0%

Screening results from PubChem.
